Reference: PubChem BioAssay AID1159580 (chemical genetic matrix, 2015)
Several values for one entry are separate records, joined by “and”; a condition that tells them apart may be missing. Equal entries are not always repeated. Out of some 5,500 compounds screened, about 2,000 (36%) were called active. Another 18% or so got no clear call; they are omitted. No stated cut-off is given here; in the data, active means normalized growth mostly below about 0.91 (no sharp cut-off); inconclusive means no clear call, values can overlap the other calls; inactive means mostly above about 0.92. The list shows a part of the results.

Assay: chemical genetic growth profiling, strain panel (AID 1159580);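 further: tested at 20 µM; growth read once vehicle control cultures reached saturation at 30 °C; 1 = growth at the plate median or of vehicle wells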
Conditions: S. cerevisiae deletion strains, growth OD

Measured: normalized growth

Cc1cc(C(C)(C)CC(C)(C)C)ccc1OCCOCC[N+](C)(C)Cc1ccccc1
active: locus YAL013W, strain DEP1, stronger effect = lower value 0.056 | locus YAL021C, strain ccr4, stronger effect = lower value 0.0621 | locus YAL026C, strain drs2, stronger effect = lower value 0.0577 | locus YAL030W, strain snc1, stronger effect = lower value 0.0548 | locus YBL061C, strain skt5, stronger effect = lower value 0.0577 | locus YBR009C, strain hhf1, stronger effect = lower value 0.0593 | locus YBR021W, strain FUR4, stronger effect = lower value 0.0884 | locus YBR023C, strain chs3, stronger effect = lower value 0.0588 | locus YBR171W, strain sec66, stronger effect = lower value 0.0729 | locus YBR229C, strain ROT2, stronger effect = lower value 0.0513 | locus YBR231C, strain swc5, stronger effect = lower value 0.0584 | locus YBR279W, strain paf1, stronger effect = lower value 0.0568 | locus YCL011C, strain gbp2, stronger effect = lower value 0.0539 | locus YCL016C, strain dcc1, stronger effect = lower value 0.0604 | locus YCL029C, strain bik1, stronger effect = lower value 0.0578 | locus YCL061C, strain MRC1, stronger effect = lower value 0.0639 | locus YCL069W, strain vba3, stronger effect = lower value 0.0588 | locus YCR088W, strain abp1, stronger effect = lower value 0.0592 | locus YDL005C, strain med2, stronger effect = lower value 0.0722 | locus YDL035C, strain GPR1, stronger effect = lower value 0.0517 | locus YDL040C, strain nat1, stronger effect = lower value 0.0573 | locus YDL074C, strain BRE1, stronger effect = lower value 0.0803 | locus YDL101C, strain DUN1, stronger effect = lower value 0.0608 | locus YDL134C, strain PPH21, stronger effect = lower value 0.0535 | locus YDL185W, strain tfp1, stronger effect = lower value 0.0735 | locus YDL192W, strain arf1, stronger effect = lower value 0.0575 | locus YDR001C, strain nth1, stronger effect = lower value 0.0561 | locus YDR069C, strain doa4, stronger effect = lower value 0.0594 | locus YDR101C, strain arx1, stronger effect = lower value 0.0572 | locus YDR137W, strain rgp1, stronger effect = lower value 0.0892 | locus YDR159W, strain sac3, stronger effect = lower value 0.0785 | locus YDR162C, strain NBP2, stronger effect = lower value 0.0508 | locus YDR195W, strain ref2 0.112 | locus YDR297W, strain sur2, stronger effect = lower value 0.0548 | locus YDR318W, strain mcm21, stronger effect = lower value 0.0609 | locus YDR334W, strain swr1, stronger effect = lower value 0.0602 | locus YDR335W, strain msn5, stronger effect = lower value 0.0584 | locus YDR388W, stronger effect = lower value 0.0542 | locus YDR392W, strain spt3, stronger effect = lower value 0.0691 | locus YDR502C, strain sam2, stronger effect = lower value 0.0626 | locus YEL003W, strain gim4, stronger effect = lower value 0.0521 | locus YEL037C, strain rad23, stronger effect = lower value 0.0554 | locus YEL061C, strain CIN8 (second series), stronger effect = lower value 0.0588 | locus YEL061C, strain CIN8, stronger effect = lower value 0.0504 | locus YER015W, strain faa2, stronger effect = lower value 0.0619 | locus YER016W, strain bim1, stronger effect = lower value 0.0588 | locus YER110C, stronger effect = lower value 0.0699 | locus YER111C, strain swi4, stronger effect = lower value 0.0695 | locus YER155C, strain BEM2 (second series), stronger effect = lower value 0.0851 | locus YER155C, strain BEM2, stronger effect = lower value 0.0684 | locus YER167W, strain BCK2, stronger effect = lower value 0.0531 | locus YFR010W, strain ubp6, stronger effect = lower value 0.0641 | locus YGL078C, strain dbp3, stronger effect = lower value 0.0843 | locus YGL086W, strain mad1, stronger effect = lower value 0.0561 | locus YGL167C, strain pmr1, stronger effect = lower value 0.0723 | locus YGL173C, strain kem1, stronger effect = lower value 0.0635 | locus YGL227W, strain vid30, stronger effect = lower value 0.0611 | locus YGL240W, strain doc1, stronger effect = lower value 0.0709 | locus YGL248W, strain PDE1, stronger effect = lower value 0.05 | locus YGL253W, strain hxk2, stronger effect = lower value 0.0523 | locus YGR135W, strain pre9, stronger effect = lower value 0.0617 | locus YGR252W, strain gcn5, stronger effect = lower value 0.165 | locus YHR013C, strain ard1, stronger effect = lower value 0.0989 | locus YHR027C, strain rpn1, stronger effect = lower value 0.0592 | locus YHR030C, strain SLT2, stronger effect = lower value 0.0522 and 0.101 | locus YHR079C, strain IRE1 (second series), stronger effect = lower value 0.0549 | locus YHR079C, strain IRE1, stronger effect = lower value 0.104 | locus YHR094C, strain hxt1, stronger effect = lower value 0.0561 | locus YHR129C, strain ARP1, stronger effect = lower value 0.0578 | locus YHR142W, strain chs7, stronger effect = lower value 0.072 | locus YHR200W, strain rpn10, stronger effect = lower value 0.0568 | locus YIL066C, strain RNR3, stronger effect = lower value 0.054 | locus YIL073C, strain SPO22, stronger effect = lower value 0.12 | locus YIL125W, strain kgd1, stronger effect = lower value 0.0749 | locus YIR030C, strain dcg1, stronger effect = lower value 0.0563 | locus YJL092W, strain hpr5, stronger effect = lower value 0.0568 | locus YJL095W, strain BCK1 (second series), stronger effect = lower value 0.0554 | locus YJL095W, strain BCK1, stronger effect = lower value 0.0585 and 0.103 | locus YJL115W, strain asf1, stronger effect = lower value 0.0691 | locus YJL129C, strain trk1, stronger effect = lower value 0.0794 | locus YJL134W, strain LCB3, stronger effect = lower value 0.0506 | locus YJL154C, strain vps35, stronger effect = lower value 0.0594 | locus YJL164C, strain tpk1, stronger effect = lower value 0.057 | locus YJL166W, strain qcr8, stronger effect = lower value 0.0596 | locus YJL168C, strain set2, stronger effect = lower value 0.0557 | locus YJL187C, strain SWE1 (second series), stronger effect = lower value 0.0514 | locus YJL187C, strain SWE1, stronger effect = lower value 0.0563 | locus YJR043C, strain POL32, stronger effect = lower value 0.0648 | locus YJR066W, strain TOR1, stronger effect = lower value 0.00362 | locus YKL009W, strain mrt4, stronger effect = lower value 0.213 | locus YKL068W, stronger effect = lower value 0.172 | locus YKL085W, strain MDH1 (second series), stronger effect = lower value 0.0866 | locus YKL085W, strain MDH1, stronger effect = lower value 0.0866 | locus YKL160W, strain elf1, stronger effect = lower value 0.0603 | locus YKR001C, strain vps1, stronger effect = lower value 0.0608 | locus YKR026C, strain gcn3, stronger effect = lower value 0.0637 | locus YKR091W, strain srl3, stronger effect = lower value 0.0576 | locus YLL001W, strain dnm1, stronger effect = lower value 0.0592 | locus YLL026W, stronger effect = lower value 0.056 | locus YLL041C, strain sdh2, stronger effect = lower value 0.0575 | locus YLR027C, strain aat2, stronger effect = lower value 0.0549 | locus YLR039C, strain RIC1, stronger effect = lower value 0.0893 | locus YLR058C, strain SHM2, stronger effect = lower value 0.052 | locus YLR102C, strain apc9, stronger effect = lower value 0.0571 | locus YLR113W, strain HOG1, stronger effect = lower value 0.119 | locus YLR221C, strain rsa3, stronger effect = lower value 0.0575 | locus YLR258W, strain gsy2, stronger effect = lower value 0.0566 | locus YLR262C, strain YPT6 (second series), stronger effect = lower value 0.0719 | locus YLR262C, strain YPT6, stronger effect = lower value 0.0979 | locus YLR268W, strain sec22, stronger effect = lower value 0.0813 | locus YLR320W, strain mms22, stronger effect = lower value 0.0724 | locus YLR330W, strain CHS5, stronger effect = lower value 0.0528 | locus YLR342W, strain FKS1 (second series), stronger effect = lower value 0.0706 | locus YLR342W, strain FKS1, stronger effect = lower value 0.0618 | locus YLR357W, strain rsc2, stronger effect = lower value 0.114 | locus YLR370C, strain arc18, stronger effect = lower value 0.0577 | locus YLR371W, strain rom2, stronger effect = lower value 0.0597 | locus YLR384C, strain iki3, stronger effect = lower value 0.0598 | locus YLR418C, strain cdc73, stronger effect = lower value 0.0929 | locus YML016C, strain PPZ1, stronger effect = lower value 0.0514 | locus YML032C, strain rad52, stronger effect = lower value 0.0687 | locus YML120C, strain ndi1, stronger effect = lower value 0.0557 | locus YML124C, strain tub3, stronger effect = lower value 0.0571 | locus YMR058W, strain fet3, stronger effect = lower value 0.0582 | locus YMR078C, strain ctf18, stronger effect = lower value 0.0671 | locus YMR125W, strain sto1, stronger effect = lower value 0.073 | locus YMR129W, stronger effect = lower value 0.0561 | locus YMR205C, strain PFK2, stronger effect = lower value 0.0818 | locus YMR223W, strain ubp8, stronger effect = lower value 0.0638 | locus YMR231W, strain pep5, stronger effect = lower value 0.0634 | locus YMR307W, strain GAS1, stronger effect = lower value 0.113 | locus YNL067W, strain RPL9B, stronger effect = lower value 0.051 | locus YNL071W, strain lat1, stronger effect = lower value 0.0592 | locus YNL153C, strain GIM3, stronger effect = lower value 0.0542 | locus YNL183C, strain NPR1, stronger effect = lower value 0.00188 | locus YNL209W, strain ssb2, stronger effect = lower value 0.0576 | locus YNL233W, strain BNI4, stronger effect = lower value 0.0574 | locus YNL248C, strain rpa49, stronger effect = lower value 0.0804 | locus YNL250W, strain rad50, stronger effect = lower value 0.109 | locus YNL271C, strain bni1, stronger effect = lower value 0.0656 | locus YNL298W, strain CLA4, stronger effect = lower value 0.0604 | locus YNL307C, strain MCK1, stronger effect = lower value 0.0681 | locus YNL322C, strain KRE1 (second series), stronger effect = lower value 0.0636 | locus YNR049C, strain mso1, stronger effect = lower value 0.0552 | locus YNR052C, strain pop2, stronger effect = lower value 0.0587 | locus YOL006C, strain TOP1, stronger effect = lower value 0.115 | locus YOL147C, strain pex11, stronger effect = lower value 0.0557 | locus YOR001W, strain rrp6, stronger effect = lower value 0.0651 | locus YOR061W, strain CKA2, stronger effect = lower value 0.0485 | locus YOR069W, strain VPS5, stronger effect = lower value 0.0867 | locus YOR070C, strain gyp1, stronger effect = lower value 0.0566 | locus YOR080W, strain dia2, stronger effect = lower value 0.0634 | locus YOR083W, strain WHI5, stronger effect = lower value 0.0581 | locus YOR106W, strain vam3, stronger effect = lower value 0.0627 | locus YOR136W, strain idh2, stronger effect = lower value 0.0687 | locus YOR144C, strain elg1, stronger effect = lower value 0.0552 | locus YOR184W, strain ser1, stronger effect = lower value 0.0763 | locus YOR231W, strain MKK1, stronger effect = lower value 0.103 | locus YOR265W, strain rbl2, stronger effect = lower value 0.055 | locus YOR270C, strain vph1, stronger effect = lower value 0.0945 | locus YOR290C, strain snf2, stronger effect = lower value 0.0584 | locus YOR316C, strain cot1, stronger effect = lower value 0.056 | locus YPL051W, strain arl3, stronger effect = lower value 0.0608 | locus YPL055C, strain LGE1, stronger effect = lower value 0.0718 | locus YPL078C, strain atp4, stronger effect = lower value 0.0619 | locus YPL106C, strain sse1, stronger effect = lower value 0.0907 | locus YPL240C, strain hsp82, stronger effect = lower value 0.057 | locus YPL256C, strain CLN2, stronger effect = lower value 0.105 | locus YPR119W, strain clb2, stronger effect = lower value 0.0584 | locus YPR141C, strain kar3, stronger effect = lower value 0.0826 | locus YPR163C, strain tif3, stronger effect = lower value 0.0658 | locus YPR167C, strain met16, stronger effect = lower value 0.059 | strain wtn01, stronger effect = lower value 0.0645
